Assay outcomes (PubChem BioAssay)
Chronic BCR inh: qHTS Assay to Find Inhibitors of Chronic Active B-Cell Receptor Signaling | ABC-DLBCL IkBa-CBG/CBR reporter, luminescence ratio, 4 h | Potency, µM (highest dose often 46.1 µM), for inactives: at the top dose activity change, negative = inhibition, most hits filed as inhibitors | 340,000 compounds, 0.05% hits; active = well fitted inhibition curve with a large enough effect in the signal ratio, with a control signal flat, not every such curve was filed as active; inconclusive = small, poorly fitted or top-dose-only effect, or effect the other way, or a change in a side signal; the % refers to the signal ratio;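 also: plate controls were basal doxycycline-induced cells for no effect and cells given 10 µM MG132 for full effect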
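Compounds up to 46 uM were incubated four hours with TMD8 cells whose green CBG68 luciferase is fused to IkappaBalpha; red CBR luminescence normalised the signal, and concentration-effect curves were fitted to fusion, red and ratio data.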
Mito fusion act: qHTS Assay for Small Molecule Inhibitors of Mitochondrial Division or Activators of Mitochondrial Fusion. S. cerevisiae fusion-defective mutant growth rescue, CellTiterGlo 48 h. Potency, µM (top dose mostly 46.1 µM), without a hit: at the top dose growth rescue (activation), actives largely listed as activators. 320,000 compounds, 0.23% hits; also: % of control where 0% means no effect; nearly all actives have a fitted effect of over 45% in size
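Compounds are tested for their ability to restore growth of mitochondrial fusion-defective yeast strains at non-permissive 37C in YPEG medium over 48 hours. Viability is quantified by luciferase luminescence.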
uPA generation: qHTS for Inhibitors of Cell Surface uPA Generation | cell surface uPA generation assay, qHTS | Potency, µM (titrated, usually from 38.3 µM), inactives show at the top dose activity change, negative = inhibition, most hits filed as inhibitors | 330,000 compounds, 0.31% hits | AID 540303, 2011; active = well fitted inhibition curve with a large enough effect; inconclusive = small, poorly fitted or top-dose-only effect; inactive = no such curve, though single readings can be large or run the other way; tested in mouse RAW 264.7 cells; also: % is scaled to controls: 0 for no effect and ±100 for the full control effect; nearly all actives have a fitted effect of over 55% in size
RORg inh: qHTS for inhibitors of ROR gamma transcriptional activity; Potency, µM (series often up to 53.6 µM), for inactives: at the highest dose activity change, negative = inhibition, hits mostly inhibitors; 310,000 compounds, 5.4% hits; Drosophila S2 Gal4-RORgamma UAS-luciferase reporter, 20 h; also: % is scaled to controls: 0 for no effect and ±100 for the full control effect; nearly all actives have a fitted effect of over 60% in size
Target sequence (P51450 whole entry, looked up, the tested form may be a part): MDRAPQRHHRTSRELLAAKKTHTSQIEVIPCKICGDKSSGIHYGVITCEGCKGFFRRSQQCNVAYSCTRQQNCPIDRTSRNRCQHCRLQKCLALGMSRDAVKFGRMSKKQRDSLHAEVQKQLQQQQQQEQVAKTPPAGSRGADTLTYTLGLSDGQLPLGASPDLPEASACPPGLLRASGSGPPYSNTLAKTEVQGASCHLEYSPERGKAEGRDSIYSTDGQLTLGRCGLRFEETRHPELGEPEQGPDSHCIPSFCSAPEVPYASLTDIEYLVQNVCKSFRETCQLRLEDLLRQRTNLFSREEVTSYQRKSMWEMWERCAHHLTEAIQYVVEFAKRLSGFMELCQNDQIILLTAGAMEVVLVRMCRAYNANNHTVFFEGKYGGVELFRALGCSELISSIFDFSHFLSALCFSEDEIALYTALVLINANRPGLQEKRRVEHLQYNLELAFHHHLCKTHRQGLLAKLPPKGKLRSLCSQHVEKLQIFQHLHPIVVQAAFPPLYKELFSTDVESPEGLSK
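Read-out: Photinus luciferase luminescence; inhibitors lower reporter signal. Insect Schneider cells with Gal4-ROR gamma fusion under metallothionein promoter, UAS reporter; 700 uM final copper sulfate induction, 20 hr, ambient temperature.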
Gal4-VP16 FLuc: VP16 counterscreen qHTS for inhibitors of ROR gamma transcriptional activity. Drosophila S2 Gal4-VP16 UAS-luciferase, luminescence, 20 h. AID 2546, 2010. 310,000 compounds, 3.5% hits. Potency, µM (highest dose often 53.6 µM), without a hit: at the highest dose activity, negative = inhibition, most hits filed as inhibitors;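 also: Gal4-VP16 expression switched on by copper sulfate through the metallothionein promoter; % is scaled to controls: 0 for no effect and ±100 for the full control effect; nearly all actives have a fitted effect of over 50% in size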
a7 integrin act: qHTS for Activators of Integrin-Mediated Alleviation for Muscular Dystrophy; alpha7betagal myoblasts, beta-gal FDG fluorescence, 48 h; Potency, µM (top dose mostly 38.3 µM), for inactives: top-dose activation, actives largely listed as activators; 350,000 compounds, 0.064% hits;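 also: 100% = response of the positive control SU9516; nearly all actives have a fitted effect of over 60% in size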
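alpha7betagal+/- myoblasts (passage 13, 250/well) treated 48 h at 37C with compounds at 1:260 dilution of DMSO stock. Lysed, then beta-galactosidase activity read as FDG fluorescence (ex 480/em 540) after 30 min, with pre-read for autofluorescence.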
* marks the source's active call; other numbers are inactive results; u = inconclusive; x = no result given; [ ] = remark or other dose. Hits are enriched below; roughly 5.5% of the tested compounds scored in any of these assays. Unless noted, calls follow the shape of the dose curve; as a rule, active = well fitted curve in the direction sought with a large enough effect; inconclusive = small, poorly fitted or top-dose-only effect, or another doubt; inactive = no such curve, though single readings can be large; an effect the other way counts as inactive or inconclusive. Potency is read from the fitted curve at half-maximal effect.

SMILES	Chronic BCR inh	Mito fusion act	uPA generation	RORg inh	Gal4-VP16 FLuc	a7 integrin act
COc1ccccc1/C=C/C=N/NC(=O)c1ccncc1	u	5%	1%	5.6µM*	11µM*	-35%
COc1ccc([C@H]2CC(=O)C=C(c3ccc(C(=O)O)cc3)C2)cc1OC	-5%	-12%	0%	x	x	u
O=C(Nc1ccccn1)c1cc2ccccc2o1	u	-8%	u	4µM*	6.3µM*	5%
COc1ccc(Cl)cc1C(=O)NNC(=O)COC(=O)CCN=C1NS(=O)(=O)c2ccccc21	-3%	-1%	0%	x	x	15%
COc1ccc(-c2cc(=S)ss2)cc1	x	x	x	u	7%	x
Brc1ccc(-c2cnc3n2CCCC3)cc1	u	-8%	18%	u	u	0%
Cc1ccc(S(=O)(=O)c2cn(C)c3cc(N4CCN(C)CC4)c(F)cc3c2=O)c(C)c1	4%	-5%	u	u	u	-49%
COCCn1c(-c2ccccc2)cnc1N	u	-1%	2%	11µM*	u	2%
O=C(CCN1C(=O)S/C(=C\c2cccs2)C1=O)NC1=NCCS1	0%	-1%	2%	u	18µM*	1%
CCCCCCCCCCCCCCCCCC(=O)OC[C@@H](O)[C@H]1OC[C@H](O)[C@H]1O	x	x	x	-6%[10 µM]	4%	x
C=CCNC(=S)Nc1cccc2ccccc12	1%	-5%	-1%	24%	-10%	-20%
CCOC(=O)c1cc(-c2ccccc2)n(CC(=O)NCc2ccccc2OC)c1C	0%	x	x	x	x	x
c1nc(N2CCNCC2)c2cc(-c3ccc4c(c3)OCO4)ccc2n1	x	x	x	18%	-5%	x
Cc1ccc(-c2nnc(SCC(=O)NC3CCCC3)n2C)cc1	5%	-1%	0%	18%	-14%	-8%
Cc1ccc(CCNC(=O)CCn2nc(-c3ccc(Cl)cc3)ccc2=O)cc1	1%	x	x	x	x	x
FC(F)Oc1cccc(NC(=S)N2CCN(c3ccccn3)CC2)c1	1%	0%	-16%	7.1µM*	-7%	27%
CSCC[C@H](NC(=O)[C@H](CC(C)C)NC(=O)CNC(=O)[C@H](Cc1ccccc1)NC(=O)[C@H](Cc1ccccc1)NC(=O)[C@H](CCC(N)=O)NC(=O)[C@H](CCC(N)=O)NC(=O)[C@@H]1CCCN1C(=O)[C@H](CCCCN)NC(=O)[C@@H]1CCCN1C(=O)[C@@H](N)CCCN=C(N)N)C(N)=O	x	x	x	11%	-10%	x
Cc1cccnc1NC(=O)c1ccc(Br)o1	-10%	-8%	-5%	x	x	11%
Cn1c(N2CCN(C(c3ccccc3)c3ccccc3)CC2)nc2ccccc21	10%	-6%	-6%	11µM*	13µM*	-11%
Cc1cc(SCC(=O)N/N=C/c2ccc(O)c(O)c2O)c(C)cc1Br	12%	4%	-7%	2.8µM*	u	-43%
CCC(=O)NC(=S)Nc1ccc(OC)cc1OC	u	-6%	-7%	11µM*	u	20%
Cc1ccc(OCC(=O)N/N=C\c2cn(Cc3ccccc3)c3ccccc23)cc1C	4%	1%	10%	11µM*	u	-29%
CC(C)(C)c1ccc(OCc2ccc(C(=O)N/N=C/c3ccc([N+](=O)[O-])cc3)o2)cc1	-1%	7%	1%	u	10µM*	0%
C=CCn1c(C(C)NC(=O)c2cccs2)n[nH]c1=S (centres undefined)	-3%	-6%	-2%	10µM*	-2%	-5%
C=CCNC(=S)NN=C1CCCCCCC1	u	-5%	-3%	0.35µM*	4.5µM*	10%
COc1cc(OC)cc(C(=O)Nc2ncn[nH]2)c1	8%	-7%	12%	x	x	-14%
